# Data as given in PubChem BioAssay (Tox21).
# A number with no mark means an inactive call. Inconclusive results are not listed. Where a call stands in place of a potency, no number is given. Active and inactive are the calls of the source. Unless noted, the call rests on the fitted dose curve; in most records, active means well fitted curve in the direction sought with a large enough effect in the repeat runs; inconclusive means weak or mixed curves; inactive means no such curve, though single readings can be large; an effect the other way counts as inactive or inconclusive.
# Columns and labels:
# [1] = target: Progesterone receptor (Homo sapiens) (UniProt P06401); assay: qHTS assay to identify small molecule antagonists of the progesterone receptor (PR) signaling pathway (AID 1346795; active means well fitted inhibition curve with a large enough effect in the signal ratio in the repeat runs, not every such curve was filed as active; the % refers to the signal ratio; further: potency means the concentration at half of the fitted maximal effect)
# Progesterone receptor (Homo sapiens), sequence (P06401 whole entry, looked up): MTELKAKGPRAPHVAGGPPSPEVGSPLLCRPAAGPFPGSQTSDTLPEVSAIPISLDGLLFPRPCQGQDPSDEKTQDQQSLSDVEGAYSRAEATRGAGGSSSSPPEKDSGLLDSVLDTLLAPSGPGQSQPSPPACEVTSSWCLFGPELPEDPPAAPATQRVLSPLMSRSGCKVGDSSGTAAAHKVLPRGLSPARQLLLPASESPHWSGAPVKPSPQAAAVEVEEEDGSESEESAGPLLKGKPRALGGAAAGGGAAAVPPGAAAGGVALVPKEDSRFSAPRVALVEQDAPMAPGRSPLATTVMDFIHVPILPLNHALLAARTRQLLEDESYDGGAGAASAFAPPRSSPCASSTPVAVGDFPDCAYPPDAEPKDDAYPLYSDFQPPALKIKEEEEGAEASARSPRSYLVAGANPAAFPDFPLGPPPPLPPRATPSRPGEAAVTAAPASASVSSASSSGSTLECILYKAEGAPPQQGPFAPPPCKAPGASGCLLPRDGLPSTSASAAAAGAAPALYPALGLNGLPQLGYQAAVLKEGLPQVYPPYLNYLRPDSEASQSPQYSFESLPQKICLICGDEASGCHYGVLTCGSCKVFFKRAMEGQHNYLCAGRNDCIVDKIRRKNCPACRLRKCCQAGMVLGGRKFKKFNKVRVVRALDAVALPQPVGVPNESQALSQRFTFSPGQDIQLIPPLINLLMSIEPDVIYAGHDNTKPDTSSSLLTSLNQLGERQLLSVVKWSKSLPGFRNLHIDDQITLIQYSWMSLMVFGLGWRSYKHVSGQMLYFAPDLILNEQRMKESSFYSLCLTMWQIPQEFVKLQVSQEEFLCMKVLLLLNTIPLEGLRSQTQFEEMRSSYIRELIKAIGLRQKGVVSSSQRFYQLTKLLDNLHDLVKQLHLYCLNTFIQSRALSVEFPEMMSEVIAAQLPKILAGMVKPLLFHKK
# In short: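 Read-out is fluorescence from the LiveBLAzer B/G FRET substrate, cleaved by a UAS-controlled beta-lactamase in PR-UAS-bla HEK293T cells after 16 hr exposure to compound plus 1 nM promegestone (final), followed by 2 hr at room temperature.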
# [2] = qHTS assay to identify small molecule antagonists of the progesterone receptor (PR) signaling pathway - cell viability counter screen (AID 1346798); further: nearly all actives have a fitted effect of over 50% in size; further: potency means the concentration at half of the fitted maximal effect
# In short: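 HEK293T PR-UAS-bla, 2% charcoal-stripped FBS; 4 hr pre-plate; cpd + R5020, 16 h 37C; LiveBLAzer read first; then CellTiter-Glo 30 min RT, luminescence.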
# [3] = qHTS assay to identify small molecule agonists of the progesterone receptor (PR) signaling pathway - cell viability counter screen (AID 1346799; calls by dose curve; further: nearly all actives have a fitted effect of over 45% in size; further: potency means the concentration at half of the fitted maximal effect)
# In short: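 Luminescence from CellTiter-Glo, added after the beta-lactamase FRET read in the same wells, gave cytotoxicity in PR-UAS-bla HEK293T cells treated with compounds for 16 hr at 37C.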
# [4] = qHTS assay to identify small molecule antagonists of the TGF-beta/Smad signaling pathway - cell viability counter screen (AID 1346824); further: nearly all actives have a fitted effect of over 50% in size; further: potency means the concentration at half of the fitted maximal effect
# In short: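 SBE-bla HEK 293T cells, incubated overnight, then compound plus 0.25 ng/mL TGF-beta1 (stock added) for 5 hr at 37 C. Viability was read in the same wells by CellTiter-Glo luminescence after 30 min at room temperature.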
# [5] = qHTS assay to identify small molecule agonists of the TGF-beta/Smad signaling pathway - cell viability counter screen (AID 1346829); further: nearly all actives have a fitted effect of over 45% in size; further: potency means the concentration at half of the fitted maximal effect
# In short: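 Luminescence from CellTiter-Glo, read after a 30 min room-temperature incubation, gives cell viability of SBE-bla HEK 293T cells treated 5 hr with compounds at 37 C.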
# [6] = qHTS assay to identify small molecule agonists of the TGF-beta/Smad signaling pathway (AID 1346859; active means well fitted activation curve with a large enough effect in the signal ratio in the repeat runs, not every such curve was filed as active; the % refers to the signal ratio; further: series mostly up to about 77 µM)
# In short: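 SBE-bla HEK 293T, 4,000 cells/well, plated o/n; cpd in DMSO, 5 hr, 37 C/5% CO2; B/G FRET substrate 2 hr RT; ex 405, em 460/530 nm.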
# [7] = Human pregnane X receptor (PXR) small molecule agonists, qHTS cell viability counter screen (AID 1346977); further: nearly all actives have a fitted effect of over 50% in size; further: potency means the concentration at half of the fitted maximal effect
# In short: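 PXR-Luc HepG2, 2,000 cells/well, 5% charcoal-stripped FBS; 5hr settle; cpd 24hr, 37C/5% CO2; CellTiter-Fluor at 23hr, read 1hr later (fluorescence).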
# [8] = Caspase-3/7 induction in CHO-K1 cells by small molecules, qHTS cell viability counter screen (AID 1346979); further: nearly all actives have a fitted effect of over 35% in size; further: potency means the concentration at half of the fitted maximal effect
# In short: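 Cells (CHO-K1, wild type) are plated at 1,500 per well and incubated 5hr. Test compounds in DMSO are then pinned in, followed by 16hr at 37C and 5% CO2. Viability is read by CellTiter-Fluor fluorescence after 1hr.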
# [9] = Caspase-3/7 induction in CHO-K1 cells by small molecules, qHTS assay (AID 1346980); further: nearly all actives have a fitted effect of over 15% in size; further: potency means the concentration at half of the fitted maximal effect
# In short: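 Wild-type CHO-K1 cells exposed to compounds for 17hr at 37 C, 5% CO2. Caspase-3/7 activity then measured by Caspase-Glo 3/7 luminescence after 30min at room temperature.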
# [10] = Caspase-3/7 induction in HepG2 cells by small molecules, qHTS cell viability counter screen (AID 1346981); further: nearly all actives have a fitted effect of over 30% in size; further: potency means the concentration at half of the fitted maximal effect
# In short: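 Fluorescence read-out of live-cell protease activity (CellTiter-Fluor) after 1 hr with reagent. This was measured in the same wells as the caspase-3/7 luminescence, on HepG2 cells exposed to DMSO-dissolved compounds for 16 hr at 37 C.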
# [11] = target: Progesterone receptor (Homo sapiens) (UniProt P06401); assay: qHTS assay to identify small molecule agonists of the progesterone receptor (PR) signaling pathway (AID 1346784; calls by dose curve; further: nearly all actives have a fitted effect of over 30% in size; further: potency means the concentration at half of the fitted maximal effect)
# In short: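 Beta-lactamase reporter read-out: after 16 hr compound treatment at 37C and a further 2 hr at room temperature with LiveBLAzer B/G FRET substrate, fluorescence was measured in PR-UAS-bla HEK 293T cells grown in 2% charcoal-stripped serum.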
# [12] = target: Thyrotropin-releasing hormone receptor (Homo sapiens) (UniProt P34981); assay: qHTS assay to identify small molecule antagonists of the thyrotropin-releasing hormone receptor (TRHR) signaling pathway (AID 1346877; active means well fitted inhibition curve with a large enough effect in the repeat runs, not every such curve was filed as active; further: potency means the concentration at half of the fitted maximal effect)
# Thyrotropin-releasing hormone receptor (Homo sapiens), sequence (P34981 whole entry, looked up): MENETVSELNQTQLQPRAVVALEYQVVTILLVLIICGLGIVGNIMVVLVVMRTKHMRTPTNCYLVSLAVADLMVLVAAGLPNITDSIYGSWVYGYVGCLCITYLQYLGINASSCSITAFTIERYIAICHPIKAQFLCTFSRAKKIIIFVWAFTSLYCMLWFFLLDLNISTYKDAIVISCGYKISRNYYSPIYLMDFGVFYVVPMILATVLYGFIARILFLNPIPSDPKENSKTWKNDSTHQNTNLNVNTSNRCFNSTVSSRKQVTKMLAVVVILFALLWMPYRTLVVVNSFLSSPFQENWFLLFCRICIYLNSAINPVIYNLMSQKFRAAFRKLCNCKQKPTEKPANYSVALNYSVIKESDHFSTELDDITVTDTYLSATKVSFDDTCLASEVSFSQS
# In short: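 HEK293/TRHR cells, 18 h, 37 °C; Ca2+ dye 2 h; cpd 5 min RT; TRH 1 nM final; fluorescence read 3 min, 1 s intervals; 15 concs, triplicate.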
# [13] = target: Thyrotropin-releasing hormone receptor (Homo sapiens) (UniProt P34981); assay: qHTS assay to identify small molecule agonists of the thyrotropin-releasing hormone receptor (TRHR) signaling pathway (AID 1346891; calls by dose curve; further: potency means the concentration at half of the fitted maximal effect; on activation: series mostly up to about 58 µM)
# In short: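 Intracellular calcium rise, read as fluorescence every second for 3 min, served as the agonist signal in dye-loaded HEK293 cells expressing TRHR; each compound ran at 15 concentrations in triplicate.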
# [14] = Caspase-3/7 induction in HepG2 cells by small molecules, qHTS assay (AID 1346978); further: nearly all actives have a fitted effect of over 15% in size; further: potency means the concentration at half of the fitted maximal effect
# In short: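 Wild-type HepG2 cells, 2,000/well, settled 5 hr at 37 C and 5% CO2, then compound-treated for 17 hr; caspase-3/7 activity read by luminescent Caspase-Glo 3/7 after 30 min at room temperature.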
# [15] = target: Nuclear receptor subfamily 1 group I member 2 (Homo sapiens) (UniProt O75469); assay: Human pregnane X receptor (PXR) small molecule agonists, qHTS assay (AID 1346982); further: nearly all actives have a fitted effect of over 35% in size; further: potency means the concentration at half of the fitted maximal effect
# Nuclear receptor subfamily 1 group I member 2 (Homo sapiens), sequence (O75469 whole entry, looked up): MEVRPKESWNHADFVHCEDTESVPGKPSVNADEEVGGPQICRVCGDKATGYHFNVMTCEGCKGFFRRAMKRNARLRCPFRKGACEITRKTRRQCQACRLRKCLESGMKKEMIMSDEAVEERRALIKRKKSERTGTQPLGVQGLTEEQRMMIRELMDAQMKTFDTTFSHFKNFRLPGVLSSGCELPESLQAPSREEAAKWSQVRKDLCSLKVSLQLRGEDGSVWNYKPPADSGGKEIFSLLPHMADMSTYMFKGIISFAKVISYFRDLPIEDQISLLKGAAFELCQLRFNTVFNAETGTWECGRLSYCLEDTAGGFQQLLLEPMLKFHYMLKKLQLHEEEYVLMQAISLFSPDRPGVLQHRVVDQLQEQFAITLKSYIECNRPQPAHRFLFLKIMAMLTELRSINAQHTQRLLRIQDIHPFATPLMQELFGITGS
# In short: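 HepG2 PXR-Luc reporter line, 5% charcoal-stripped FBS; 5 hr pre-incubation, compound (DMSO) 24 hr at 37 C/5% CO2; ONE-Glo 30 min RT; luminescence read-out.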
# [16] = target: Acetylcholinesterase (Homo sapiens) (UniProt P22303); assay: Acetylcholinesterase (AChE) small molecule antagonists: colormetric cell-based qHTS assay (AID 1347395; calls by dose curve; further: nearly all actives have a fitted effect of over 30% in size; further: potency means the concentration at half of the fitted maximal effect)
# Acetylcholinesterase (Homo sapiens), sequence (P22303 whole entry, looked up): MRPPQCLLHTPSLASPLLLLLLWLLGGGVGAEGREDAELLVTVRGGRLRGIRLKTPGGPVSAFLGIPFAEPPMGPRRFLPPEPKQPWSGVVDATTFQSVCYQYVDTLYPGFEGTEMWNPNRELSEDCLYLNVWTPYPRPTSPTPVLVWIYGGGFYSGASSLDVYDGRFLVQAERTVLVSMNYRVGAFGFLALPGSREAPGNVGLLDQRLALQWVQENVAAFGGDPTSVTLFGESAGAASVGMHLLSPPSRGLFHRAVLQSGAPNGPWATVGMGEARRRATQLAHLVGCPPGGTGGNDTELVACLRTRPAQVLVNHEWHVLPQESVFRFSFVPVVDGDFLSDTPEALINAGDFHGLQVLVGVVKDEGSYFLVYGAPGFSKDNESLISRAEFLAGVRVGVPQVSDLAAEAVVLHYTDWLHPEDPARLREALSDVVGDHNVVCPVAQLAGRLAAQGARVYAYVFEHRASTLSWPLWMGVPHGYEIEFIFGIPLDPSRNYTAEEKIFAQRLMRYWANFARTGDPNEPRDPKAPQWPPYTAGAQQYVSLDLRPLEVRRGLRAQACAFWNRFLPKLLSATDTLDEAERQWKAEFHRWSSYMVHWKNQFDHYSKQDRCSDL
# In short: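 Colorimetric read-out: DTNB detects thiocholine released when cellular AChE in SH-SY5Y cells hydrolyses acetylthiocholine. Cells attached overnight, received compound for 30 min at 37 C, then substrate mix for 90 min at 37 C.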
# [17] = target: Acetylcholinesterase (Homo sapiens) (UniProt P22303); assay: Acetylcholinesterase (AChE) small molecule antagonists: enzyme-based qHTS assay (AID 1347397; calls by dose curve; further: nearly all actives have a fitted effect of over 55% in size); conditions: Potency: AChE enzyme activity inhibition
# In short: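 Colorimetric DTNB read-out of thiocholine released from acetylthiocholine by recombinant human AChE (50 mU/mL as dispensed). Compounds were preincubated 30 min at RT before substrate/DTNB addition, with a 10 min RT reaction.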
# [18] = target: Nuclear receptor subfamily 1 group I member 2 (Homo sapiens) (UniProt O75469); assay: CYP3A4 induction through human pregnane X receptor (PXR) by small molecules, qHTS assay (AID 1346984); further: nearly all actives have a fitted effect of over 40% in size
# In short: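 HepG2-derived DPX-2 line carrying PXR plus a CYP3A4-promoter luciferase reporter; cells plated 5 hr, compound-exposed 24 hr at 37C. CYP3A4 activity probed with 3uM (final) Luciferin-IPA for 3hr, then luciferase read after One-Glo.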
# [19] = target: Nuclear receptor subfamily 1 group I member 2 (Homo sapiens) (UniProt O75469); assay: Human pregnane X receptor (PXR) activation by small molecules, qHTS assay (AID 1346985); further: potency means the concentration at half of the fitted maximal effect; nearly all actives have a fitted effect of over 40% in size
# In short: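 DPX-2 cells (HepG2 co-transfected with a PXR response element and a CYP3A4-promoter luciferase construct) were seeded at 2,000 per well, rested 5 hr at 37C, then exposed to DMSO-dissolved compounds for 24 hr. Activation was read as luciferase luminescence.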
SMILES,Potency [1],Potency [2],Potency [3],Potency [4],Potency [5],outcome [6],Potency [7],Potency [8],Potency [9],Potency [10],Potency [11],Potency [12],Potency [13],Potency [14],Potency [15],Potency [16],Potency [17],Potency [18],Potency [19]
C1=CCC=C1,inactive,inactive,inactive,inactive,inactive,inactive,inactive,inactive,inactive,inactive,–,–,–,–,–,–,–,–,–
CCN(CC)CCc1c[nH]c2ccccc12,–,90.4 µM (active),–,–,inactive,inactive,–,inactive,inactive,inactive,inactive,inactive,inactive,inactive,inactive,inactive,inactive,–,–
O=C(NC(=O)c1ccccc1Cl)Nc1ccc(OC(F)(F)F)cc1,–,–,–,–,inactive,inactive,inactive,inactive,inactive,inactive,inactive,–,–,inactive,–,inactive,inactive,–,–
CC(C)Br,–,–,–,–,inactive,inactive,inactive,inactive,inactive,inactive,inactive,inactive,inactive,inactive,inactive,inactive,inactive,–,–
CC1(C)[C@H](/C=C2\CCSC2=O)[C@@H]1C(=O)OCc1coc(Cc2ccccc2)c1,–,–,–,inactive,inactive,inactive,inactive,61.1 µM (active),inactive,inactive,inactive,inactive,inactive,inactive,21.7 µM (active),inactive,–,–,–
CCC(OC(C)=O)C(CC(C)NC)(c1ccccc1)c1ccccc1 (stereo unspecified),54.9 µM (active),54.9 µM (active),–,–,inactive,inactive,27.5 µM (active),69.2 µM (active),–,69.2 µM (active),–,inactive,inactive,69.2 µM (active),–,inactive,inactive,–,–
CN(C)CCc1c[nH]c2ccccc12,–,–,–,inactive,inactive,inactive,–,inactive,inactive,inactive,inactive,inactive,inactive,inactive,inactive,inactive,inactive,–,–
C=C(C)C(=O)[O][Sn]([CH2]CCC)([CH2]CCC)[CH2]CCC,1.09 µM (active),3.44 µM (active),2.17 µM (active),1.38 µM (active),1.1 µM (active),–,0.306 µM (active),0.306 µM (active),0.433 µM (active),2.43 µM (active),–,2.69 µM (active),11 µM (active),2.17 µM (active),0.193 µM (active),inactive,inactive,–,–
CSSC,–,–,–,inactive,inactive,inactive,inactive,inactive,–,inactive,inactive,inactive,inactive,24.6 µM (active),–,inactive,inactive,–,–
CN1CCc2cc3c(cc2C1O)OCO3 (stereo unspecified),inactive,inactive,inactive,inactive,inactive,–,–,–,inactive,–,–,inactive,inactive,inactive,–,–,–,–,–
CC(=O)[O-].CC(=O)[O-].[Co+2],–,–,–,inactive,inactive,inactive,inactive,inactive,inactive,inactive,inactive,–,–,inactive,–,–,–,–,–
[C-]1=CC=CC1.[Cl][Zr+2][Cl].c1cc[cH-]c1,inactive,inactive,inactive,–,inactive,inactive,inactive,inactive,–,inactive,–,–,–,–,–,–,–,–,–
Nc1c(Cl)c(Cl)c(Cl)c(Cl)c1Cl,–,–,–,–,inactive,inactive,inactive,inactive,inactive,inactive,1.22 µM (active),inactive,inactive,inactive,–,inactive,inactive,–,–
ClC1=C(Cl)[C@]2(Cl)[C@@H]3[C@H]4C[C@H]([C@@H]5O[C@H]45)[C@@H]3[C@@]1(Cl)C2(Cl)Cl,–,–,–,inactive,inactive,inactive,–,–,inactive,inactive,inactive,inactive,inactive,inactive,5.44 µM (active),–,inactive,inactive,25.1 µM (active)
CNC(=O)O/N=C(\C)C(C)S(C)(=O)=O (stereo unspecified),–,–,–,–,inactive,inactive,inactive,inactive,–,inactive,inactive,–,–,inactive,–,355 µM (active),–,–,–
CCOP(=S)(NC(C)C)Oc1ccccc1C(=O)OC(C)C (stereo unspecified),–,–,–,inactive,inactive,–,–,61.1 µM (active),inactive,–,inactive,inactive,inactive,inactive,3.06 µM (active),inactive,inactive,–,–
CCCCC(CC)COC(=O)OOC(C)(C)C (stereo unspecified),inactive,inactive,–,inactive,inactive,inactive,inactive,inactive,inactive,inactive,–,inactive,inactive,inactive,inactive,inactive,inactive,–,–
CCO/N=C(\CC)C1=C(O)CC(c2c(C)cc(C)cc2C)CC1=O (stereo unspecified),–,–,–,inactive,inactive,inactive,inactive,–,inactive,inactive,inactive,–,–,inactive,30.6 µM (active),–,inactive,–,–
[Cl-].[Cl-].[Cl-].[Yb+3],inactive,inactive,–,inactive,inactive,inactive,inactive,inactive,inactive,inactive,–,–,–,inactive,–,–,–,–,–
O=c1[nH]c2cc(Cl)ccc2n1C1CCNCC1,inactive,inactive,–,inactive,inactive,inactive,inactive,inactive,inactive,inactive,–,inactive,inactive,inactive,inactive,inactive,inactive,–,–
